According to PubChem BioAssay (NCATS):
Results filed as inconclusive are left out. Activity calls are given as the source filed them. The call rests on the fitted dose curve; in most records, active means well fitted inhibition curve with a large enough effect; inconclusive means small, poorly fitted or top-dose-only effect; inactive means flat fitted curve, though single readings scatter.

test system: MCC-26; assay: qHTS assay to identify novel small-molecules to repurpose for Merkel cell carcinoma treatment (AID 1296009); conditions: MCC and control cell lines, CellTiter-Glo viability, 72 h; series mostly up to 46 µM; activity change, negative = cytotoxicity: at the top concentration; further: nearly all actives have a fitted effect of over 60% in size
Source text: MCC is a rare and aggressive neuroendocrine skin cancer with limited treatment options. Approximately 80% of MCCs have the Merkel cell polyomavirus (MCPyV) DNA integrated into the host genome (virus-positive: VP-MCC) and viral oncogenes drive oncogenesis. The remaining MCCs are virus-negative (VN-MCC) and are caused by UV mutagenesis. To identify novel treatments for VP-MCC and/or VN-MCC we screened three VP-MCC cell lines (WAGA, MKL-1, MKL-2), three VN-MCC cell lines (MCC-13, MCC-26, UISO), and four immortalized, non-transformed control cell lines (HaCaT, HEK293T, CRL7250, NIH-3T3) against ~2,400 compounds in the NCGC Pharmaceutical Collection (NPC) and ~1,900 compounds in the Mechanism Interrogation PlatE (MiPE). Using cell viability as a readout (CellTiter-Glo assay) we found both overlapping and distinct drugs that can be repurposed for the treatment of VP-MCC and VN-MCC.
A high-throughput screen was conducted in 1536-well white flat bottom plates (Corning) on a Kalypsys robotic system. Cell lines WAGA, MKL-1, MKL-2, MCC-13, MCC-26, UISO, HaCaT, HEK293T, CRL7250, and NIH-3T3 were screened against 2 small molecule annotated drug libraries NPC and MIPE in dose response (8 and 11 pt. respectively) measuring cell viability after 72 hours of incubation. […] A 1,536 pintool (Kalypsys) was used to transfer 23 nL of compound in DMSO to the 1,536-well assay plates. After 72 hr incubation at 37 degree celsius, 2.5 uL of CellTiter-Glo (Promega) was dispensed into each well using a BiorapTR. Plates were incubated at room temperature for 10 min, transferred to a ViewLux (PerkinElmer) and the luminescence was recorded using an exposure time of 2 seconds. Relative luminescence units (RLUs) were normalized to in-plate controls (no cells as a positive (cytotoxicity) control, DMSO as negative control) and the normalized data was processed using NCATS in-house software.
On the % scale 0 is the no-effect control and ±100 the full control effect; potency means the concentration at half of the fitted maximal effect.

Row | Compound | activity change, negative = cytotoxicity | Potency
1 | c1ccc(CCNc2nc(-c3ccccc3)cs2)cc1 | -9.23% (inactive) | 
2 | COc1cccc2c1C(=O)c1c(O)c3c(c(O)c1C2=O)C[C@@](O)(C(=O)CO)C[C@@H]3O[C@H]1C[C@H](N)[C@H](O[C@@H]2CCCCO2)[C@H](C)O1 |  | 7.5 µM (active)
3 | Cc1c(C(=O)O)c(O)cc2c1C(=O)c1c(O)c([C@@H]3O[C@H](CO)[C@@H](O)[C@H](O)[C@H]3O)c(O)c(O)c1C2=O | -19.3% (inactive) | 
4 | C/C(=N\O)c1ccc(OCC(=O)N2CCCCC2)cc1 | -14.1% (inactive) | 
5 | Cc1[nH]cnc1CN1CCc2c(c3ccccc3n2C)C1=O | 8.82% (inactive) | 
6 | CC(=O)c1ccc(OCC(=O)N2CCCCC2)cc1 | 12.2% (inactive) | 
7 | CN(C)c1ccc(N=NS(=O)(=O)O)cc1 | 15% [at 92.7 µM] (inactive) | 
8 | CCC1C(=O)OCC1Cc1cncn1C (stereo not given) | 1.34% (inactive) | 
9 | Nc1ccc(C(=O)O)c(O)c1 | 13.9% (inactive) | 
10 | C#CC1(O)CC[C@H]2[C@@H]3CCC4=CCCC[C@@H]4[C@H]3CC[C@@]21C (stereo not given in full) | -7.11% (inactive) | 
11 | O=C(O)Cc1cccc(-c2cc(CCCCCCc3ccc(O[C@H]4O[C@H](CO)[C@@H](O)[C@H](O)[C@@H]4O)c(-c4cccc(CC(=O)O)c4)c3)ccc2O[C@H]2O[C@H](CO)[C@@H](O)[C@H](O)[C@@H]2O)c1 | 4.83% [at 0.597 µM] (inactive) | 
12 | Cc1cc(O)c2ccccc2c1O | 0.927% (inactive) | 
13 | Nc1ccc([N+](=O)[O-])cc1O | -4.21% [at 92.7 µM] (inactive) | 
14 | CNC(=O)c1c(I)c(NC(=O)CCCCC(=O)Nc2c(I)c(C(=O)O)c(I)c(C(=O)NC)c2I)c(I)c(C(=O)O)c1I | -15.2% (inactive) | 
15 | CCCCC1C(=O)N(c2ccccc2)N(c2ccc(O)cc2)C1=O (stereo not given) | -17.4% (inactive) | 
16 | c1ccc2sc(SN3CCOCC3)nc2c1 | 0.525% (inactive) | 
17 | CCOC(=O)c1ccccc1O | 7.36% (inactive) | 
18 | CCCC(=O)OC[C@@H](OC(=O)CCC)[C@@H](OC(=O)CCC)[C@H](Cn1c2nc(=O)[nH]c(=O)c-2nc2cc(C)c(C)cc21)OC(=O)CCC | 0.389% (inactive) | 
19 | COC(=O)c1nc(Cl)c(Cl)nc1N |  | 8.41 µM (active)
20 | O=C1CN(/N=C/c2ccc([N+](=O)[O-])o2)C(=O)N1 | -4.33% (inactive) | 

Row | Compound | activity change, negative = cytotoxicity | Potency
21 | O=C(/C=C/c1ccccc1)NCCO | -0.844% (inactive) | 
22 | Cc1ccc2c(n1)Oc1ccc(C(C)C(=O)OCC(=O)N(C)C)cc1C2 (stereo not given) |  | inactive
23 | CN1CC(=O)N/C1=N/C(=O)Nc1cccc(Cl)c1 | 6.83% (inactive) | 
24 | Oc1c(Br)cc(Br)c2cccnc12 | -24.8% (inactive) | 
25 | Cc1ccc(O)c(-n2nc3ccccc3n2)c1 | -3.36% (inactive) | 
26 | COc1ccnc2c1CCCCC2S(=O)c1nc2ccccc2[nH]1 (stereo not given) | 14.7% (inactive) | 
27 | CN(C)[C@@H]1C(=O)C(C(=O)NCN2CCCC2)=C(O)[C@@]2(O)C(=O)C3=C(O)c4c(O)cccc4[C@@](C)(O)C3C[C@@H]12 (stereo not given in full) | 5.13% (inactive) | 
28 | COc1cc(NC(C)CCCN)c2ncccc2c1 (stereo not given) | -12.3% (inactive) | 
29 | C[N+]1(C)[C@@H]2CC(OC(=O)[C@H](CO)c3ccccc3)C[C@H]1[C@@H]1O[C@@H]12 (stereo not given in full) | 10.5% (inactive) | 
30 | NCCO | 5.36% [at 92.7 µM] (inactive) | 
31 | O=c1cc(-c2ccccc2)oc2ccccc12 | -10.6% [at 92.7 µM] (inactive) | 
32 | Cc1nc2ccccc2n1Cc1ccc(Cl)cc1 | -13.4% (inactive) | 
33 | CC(N)C(=O)OC(C)(C)Cc1ccc(Cl)cc1 (stereo not given) | -10.8% (inactive) | 
34 | CCCCCCOc1ccccc1C(N)=O | -13.4% (inactive) | 
35 | c1ccc2sc(SSc3nc4ccccc4s3)nc2c1 | 5.49% [at 16.1 µM] (inactive) | 
36 | Nc1nc2ccc([N+](=O)[O-])cc2s1 | 1.03% [at 92.7 µM] (inactive) | 
37 | Nc1ccc(O)c([N+](=O)[O-])c1 | 11% [at 92.7 µM] (inactive) | 
38 | CCCCCCCC/C=C/C(=O)O | -0.82% (inactive) | 
39 | CCCCCCCCCCCCCCCC(=O)OC(C)C | 16.9% (inactive) | 
40 | O=Cc1ccc(O)c(O)c1O | -4.69% (inactive) | 
